These results are taken from PubChem BioAssay (Tox21).

Each structure is given as a SMILES string. Results filed as inconclusive are left out. A call without a number means that no potency is given here. The source made the active and inactive calls. The call rests on the fitted dose curve.

Sequence of Acetylcholinesterase (Homo sapiens) (P22303 whole entry, looked up): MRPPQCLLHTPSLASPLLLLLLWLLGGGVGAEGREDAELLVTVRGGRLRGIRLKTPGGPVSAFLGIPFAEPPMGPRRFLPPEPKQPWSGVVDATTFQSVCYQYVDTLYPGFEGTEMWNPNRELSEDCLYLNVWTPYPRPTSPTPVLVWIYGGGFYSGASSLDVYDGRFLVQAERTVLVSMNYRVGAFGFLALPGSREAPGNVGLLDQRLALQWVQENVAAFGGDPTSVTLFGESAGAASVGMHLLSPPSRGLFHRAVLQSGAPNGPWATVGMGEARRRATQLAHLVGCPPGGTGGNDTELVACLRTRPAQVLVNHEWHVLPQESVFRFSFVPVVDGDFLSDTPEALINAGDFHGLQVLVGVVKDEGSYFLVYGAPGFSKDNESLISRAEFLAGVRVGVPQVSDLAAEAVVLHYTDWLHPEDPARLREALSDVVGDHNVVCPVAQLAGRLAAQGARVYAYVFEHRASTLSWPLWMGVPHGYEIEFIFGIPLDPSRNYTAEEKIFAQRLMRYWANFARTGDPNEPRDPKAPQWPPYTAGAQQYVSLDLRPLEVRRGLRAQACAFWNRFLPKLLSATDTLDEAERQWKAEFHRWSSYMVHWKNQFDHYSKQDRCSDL

One assay deals with Acetylcholinesterase (Homo sapiens) (UniProt P22303). Nature of the assay: Acetylcholinesterase (AChE) small molecule antagonists: colormetric cell-based qHTS assay (AID 1347395). Further: nearly all actives have a fitted effect of over 30% in size. Conditions: SH-SY5Y cells AChE activity, colorimetric (Ellman); series mostly up to 115 µM. A digest of the protocol:
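Homogeneous whole-cell format. SH-SY5Y cells seeded overnight, dosed with compound (30 min, 37 C, 5% CO2), then given DTNB/acetylthiocholine cocktail for 90 min at 37 C; colorimetric signal.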
Take `CC1(C)C2=CCCC(C)(C)[C@]23CC[C@H]1C3`: the Potency entry was “inactive”.

For the compound `CCCCCOC(=O)Nc1nc(=O)n([C@@H]2O[C@H](C)[C@@H](O)[C@H]2O)cc1F`, the Potency entry is “inactive”.

Consider `NC(CSCC(=O)O)C(=O)O` (stereo not given), for which the Potency result is “inactive”.

Consider `CN(C/C=C/C#CC(C)(C)C)Cc1cccc2ccccc12`, for which the Potency result was “inactive”.

On to `CC1=C(/C=C/C(C)=C/C=C/C(C)=C/C(=O)Nc2ccc(O)cc2)C(C)(C)CCC1`, for which the Potency result was “inactive”.

For the compound `C=C(C)C(=O)O`, the Potency result was “inactive”.

On to `CCCc1c2oc(C(=O)O)cc(=O)c2cc2c(=O)cc(C(=O)O)n(CC)c12`, for which the Potency result was “inactive”.

For `CCN(CC)CCOC(=O)C(c1ccccc1)C1CCCCC1` (stereo not given), the Potency entry is “inactive”.

Take `CCCCCCCC/C=C\CCCCCCCC(=O)OC`: the Potency result is “inactive”.

For the compound `NCCCN(CCO)CCO`, the Potency result is “inactive”.

As to `CNC(=O)c1cc(Oc2ccc(NC(=O)Nc3ccc(Cl)c(C(F)(F)F)c3)cc2)ccn1`, the Potency result was “inactive”.

As to `FB(F)F`, the Potency result is “inactive”.

For `Nc1ccc(N=Nc2ccccc2)c(N)n1`, the Potency result was “inactive”.

Turning to `CN(C)CCOC(c1ccccc1)c1ccc(Br)cc1` (stereo not given), the Potency entry is “inactive”.

For the compound `CCn1ccc(NS(=O)(=O)c2ccc(N)cc2)nc1=O`, the Potency result is “inactive”.

As to `N/C(=N\N=C\c1ccc(Cl)cc1)N/N=C/c1ccc(Cl)cc1`, the Potency result was “inactive”.

Regarding `CC(C)N(C)C`, the Potency result is “inactive”.

`CN1CCN(C2Cc3ccccc3Sc3ccc(Cl)cc32)CC1` (stereo not given): the Potency result is “inactive”.

For the compound `O=S(=O)(O)c1ccc2ccccc2c1`, the Potency result was “inactive”.

Turning to `COc1ccccc1N1CCN(CCCCNC(=O)c2ccc(-c3ccc(C(C)=O)cc3)cc2)CC1`, the Potency entry is “inactive”.

As for `CCN(CC#N)c1cccc(C)c1`, the Potency result was “inactive”.

For `COc1ccc2[nH]cc(CCNC(C)=O)c2c1`, the Potency result was “inactive”.

As to `Cc1cc(SC2=C(O)C[C@@](CCc3ccc(N)cc3)(C(C)C)OC2=O)c(C(C)(C)C)cc1CO`, the Potency result is “inactive”.

For the compound `NC(=O)NC(=O)Cc1ccccc1`, the Potency result is “inactive”.

For `C1CCCNCC1`, the Potency result was “inactive”.

Turning to `CN=C(NC#N)NCCSCc1nc[nH]c1C`, the Potency result was “inactive”.

As for `NC[C@H](O)c1ccc(O)c(O)c1`, the Potency result was “inactive”.

On to `CN1CC(=O)N/C1=N/C(=O)Nc1cccc(Cl)c1`, for which the Potency result was “inactive”.

Take `O=C1CC2CC1C1CCCC21` (stereo not given): the Potency entry is “inactive”.

On to `C=C(C)C(=O)OCC(C)C`, for which the Potency result is “inactive”.

On to `CC1=CC(=O)CC(C)(C)C1`, for which the Potency entry is “inactive”.

For the compound `N#C[C@@H]1CC(F)(F)CN1C(=O)CNC1CC2CCC(C1)N2c1ncccn1` (stereo not given in full), the Potency entry was “inactive”.

Consider `COc1ccc2c(c1)c(CC(=O)OC/C=C(\C)CC/C=C(\C)CCC=C(C)C)c(C)n2C(=O)c1ccc(Cl)cc1`, for which the Potency entry is “inactive”.

In the case of `CCC(=O)c1cccc(Cl)c1`, the Potency entry is “inactive”.

As for `CCCCCCCCCCCC[N+](C)(C)CC(=O)[O-]`, the Potency result was “inactive”.

On to `[O-]/[N+](=N\O)c1ccccc1`, for which the Potency result was “inactive”.

`Cc1c(F)c(N2CCNC(C)C2)cc2c1c(=O)c(C(=O)O)cn2C1CC1` (stereo not given): the Potency result is “inactive”.

Turning to `CNS(=O)(=O)CCc1ccc2[nH]cc(C3CCN(C)CC3)c2c1`, the Potency result was “inactive”.

`CC(=O)O[C@H]1CC[C@@]2(C)C(=CC[C@@H]3[C@@H]2CC[C@]2(C)C(C(C)=O)=CC[C@@H]32)C1`: the Potency entry was “inactive”.

On to `O=C1OCCN1/N=C/c1ccc([N+](=O)[O-])o1`, for which the Potency entry is “inactive”.

The target is the same in the next assay. The experiment in a line: Acetylcholinesterase (AChE) small molecule antagonists: enzyme-based qHTS assay (AID 1347397). Further: nearly all actives have a fitted effect of over 55% in size. Conditions: Potency: AChE enzyme activity inhibition; outcome: AChE enzyme activity inhibition; series mostly up to 115 µM. The method in brief:
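Recombinant human AChE (50 mU/mL) preincubated with compound 30 min at room temperature; acetylthiocholine plus DTNB then added, and thiocholine formation read colorimetrically after 10 min at room temperature. DMSO served as vehicle control.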
A general note: Quantitative high-throughput screening tests each substance at several concentrations.
`CC1(C)C2=CCCC(C)(C)[C@]23CC[C@H]1C3`: the Potency result is “inactive”.

For `CCCCCOC(=O)Nc1nc(=O)n([C@@H]2O[C@H](C)[C@@H](O)[C@H]2O)cc1F`, the Potency result was “inactive”.

`NC(CSCC(=O)O)C(=O)O` (stereo not given): the Potency entry was “inactive”.

With `CN(C/C=C/C#CC(C)(C)C)Cc1cccc2ccccc12`, the Potency entry is “inactive”.

Consider `CC1=C(/C=C/C(C)=C/C=C/C(C)=C/C(=O)Nc2ccc(O)cc2)C(C)(C)CCC1`, for which the Potency entry was “inactive”.

In the case of `C=C(C)C(=O)O`, the Potency entry is “inactive”.

Take `CCCc1c2oc(C(=O)O)cc(=O)c2cc2c(=O)cc(C(=O)O)n(CC)c12`: the Potency result is “inactive”.

Take `CCN(CC)CCOC(=O)C(c1ccccc1)C1CCCCC1` (stereo not given): the Potency result is “inactive”.

In the case of `CCCCCCCC/C=C\CCCCCCCC(=O)OC`, the Potency result is “inactive”.

As for `NCCCN(CCO)CCO`, the Potency entry is “inactive”.

Turning to `CNC(=O)c1cc(Oc2ccc(NC(=O)Nc3ccc(Cl)c(C(F)(F)F)c3)cc2)ccn1`, the Potency result is “inactive”.

For `FB(F)F`, the Potency result was “inactive”.

Consider `Nc1ccc(N=Nc2ccccc2)c(N)n1`, for which the Potency result is “inactive”.

In the case of `CN(C)CCOC(c1ccccc1)c1ccc(Br)cc1` (stereo not given), the Potency result is “inactive”.

As to `CCn1ccc(NS(=O)(=O)c2ccc(N)cc2)nc1=O`, the Potency entry was “inactive”.

Take `N/C(=N\N=C\c1ccc(Cl)cc1)N/N=C/c1ccc(Cl)cc1`: the Potency result is “inactive”.

Regarding `CC(C)N(C)C`, the Potency result was “inactive”.

For `CN1CCN(C2Cc3ccccc3Sc3ccc(Cl)cc32)CC1` (stereo not given), the Potency entry is “inactive”.

With `O=S(=O)(O)c1ccc2ccccc2c1`, the Potency entry is “inactive”.

For the compound `COc1ccccc1N1CCN(CCCCNC(=O)c2ccc(-c3ccc(C(C)=O)cc3)cc2)CC1`, the Potency result was “inactive”.

For `CCN(CC#N)c1cccc(C)c1`, the Potency result is “inactive”.

Consider `COc1ccc2[nH]cc(CCNC(C)=O)c2c1`, for which the Potency entry is “inactive”.

Turning to `Cc1cc(SC2=C(O)C[C@@](CCc3ccc(N)cc3)(C(C)C)OC2=O)c(C(C)(C)C)cc1CO`, the Potency result was “inactive”.

For `NC(=O)NC(=O)Cc1ccccc1`, the Potency result is “inactive”.

For `C1CCCNCC1`, the Potency entry was “inactive”.

With `CN=C(NC#N)NCCSCc1nc[nH]c1C`, the Potency result was “inactive”.

As to `NC[C@H](O)c1ccc(O)c(O)c1`, the Potency result is “inactive”.

As for `CN1CC(=O)N/C1=N/C(=O)Nc1cccc(Cl)c1`, the Potency result is “inactive”.

With `O=C1CC2CC1C1CCCC21` (stereo not given), the Potency entry was “inactive”.

Turning to `C=C(C)C(=O)OCC(C)C`, the Potency result was “inactive”.

Consider `CC1=CC(=O)CC(C)(C)C1`, for which the Potency result was “inactive”.

As for `N#C[C@@H]1CC(F)(F)CN1C(=O)CNC1CC2CCC(C1)N2c1ncccn1` (stereo not given in full), the Potency entry is “inactive”.

For `COc1ccc2c(c1)c(CC(=O)OC/C=C(\C)CC/C=C(\C)CCC=C(C)C)c(C)n2C(=O)c1ccc(Cl)cc1`, the Potency result was “inactive”.

In the case of `CCC(=O)c1cccc(Cl)c1`, the Potency result was “inactive”.

As for `CCCCCCCCCCCC[N+](C)(C)CC(=O)[O-]`, the Potency entry is “inactive”.

As for `[O-]/[N+](=N\O)c1ccccc1`, the Potency entry is “inactive”.

As for `Cc1c(F)c(N2CCNC(C)C2)cc2c1c(=O)c(C(=O)O)cn2C1CC1` (stereo not given), the Potency entry is “inactive”.

In the case of `CNS(=O)(=O)CCc1ccc2[nH]cc(C3CCN(C)CC3)c2c1`, the Potency entry was “inactive”.

Turning to `CC(=O)O[C@H]1CC[C@@]2(C)C(=CC[C@@H]3[C@@H]2CC[C@]2(C)C(C(C)=O)=CC[C@@H]32)C1`, the Potency result is “inactive”.

Turning to `O=C1OCCN1/N=C/c1ccc([N+](=O)[O-])o1`, the Potency result is “inactive”.
